Assay outcomes: PubChem BioAssay, ICCB-Longwood Screening Facility, Harvard Medical School
Many of the other results were omitted from the sample, so hits are more common in it than they were.
Sa growth 42C: blocks Staphylococcus aureus growth. S. aureus RN4220 growth, OD600, 20 h, 42 °C; active compounds read low. relative growth, % (no concentration beside the values). 0.53% of 170,000 active. AID 720641;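 active = relative growth at most 50% at the other temperature and 20+ points below 30 °C, or under 10% at both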
Sa helicase inh: S. aureus DNA helicase inhibition; purified S. aureus helicase, fluorescence unwinding assay; 0.05% of 120,000 active; inhibition, % (no concentration beside the values); in the data active = inhibition above about 25%, passing the limit was not always enough;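 also: 0% = mean of negative control wells and 100% = mean of positive control wells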
Active calls of the source: *; · = no result shown.

SMILES | Sa growth 42C | Sa helicase inh
Cc1ccc(NC(=O)Nc2c(C)noc2-c2cccs2)cc1 | 99.2 | 28.0
Cn1c2ccc(F)cc2c2nc3n(c(=O)c21)CCS3 | 96.1 | -3.0
O=c1[nH]nc(SCc2ccc(Cl)cc2Cl)c(=O)[nH]1 | 89.8 | -10.0
Cc1ccc2[nH]c(C)cc(=S)c2c1 | 5.8* | 1.0
O=C1NC(c2ccccc2)=N/C1=C\c1ccccc1 | 98.3 | -7.0
CS(=O)(=O)c1sc(C#N)c2c1C(=O)CCC2 | 0.4* | 4.0
O=c1cc(-c2ccc(-c3ccccc3)cc2)[nH][nH]1 | 110.4 | 8.0
COc1ccc2[nH]c(C)cc(=S)c2c1 | 82.9 | 12.0
Cn1nc(C(=O)N2CCCc3ccccc32)c2ccccc2c1=O | 93.8 | -1.0
Cn1cc(NC(=O)NC2CCCCC2)c2ccccc2c1=O | 101.1 | 7.0
CC(C)c1ccc(CNc2nc(-c3ccco3)nn2S(=O)(=O)c2ccc(F)cc2)cc1 | 93.2 | ·
Cc1cc(OCC(=O)NCc2ccco2)c(C)cc1Br | 93.4 | 7.0
Cc1ccc(C(=O)CC(=O)c2ccccc2O)cc1 | 0.8* | 2.0
CCn1c(CNC(=O)CSc2nnc(C)n2-c2ccc(C)cc2)cc2ccccc21 | 110.0 | -5.0
Cc1cc(F)c(F)cc1C(=O)N1CCN(C)CC1 | 108.2 | 7.0
Oc1c(CN2CCCCC2)ccc2cccnc12 | 59.4 | 7.0
COc1ccc(OC(=O)c2cc(-c3ccc4c(c3)OCCO4)on2)cc1 | 97.2 | ·
N#Cc1c(N)n[nH]c1CCCCCN=Cc1cc(Br)ccc1O | 111.9 | 0.0
CCCS(=O)(=O)N1CCN(Cc2ccco2)CC1 | 72.7 | -12.0
O=C1NC(=O)/C(=C\c2cccc(C(F)(F)F)c2)S1 | 7.3* | -31.0
Cc1ccc(NC(=O)c2ccn(C(=O)Nc3cccc(Cl)c3)n2)cc1 | 45.0* | 17.0
CC(Nc1nc(C(C)(C)C)cs1)=C(C#N)C#N | 4.2* | 7.0
Cc1cc(C)n(-c2ccc(C(=O)O)cc2)n1 | 95.2 | -5.0
On1c(-c2ccccc2)cc2ccccc21 | 1.6* | 3.0
CC(=O)OCC1=C(C(=O)O)N2C(=O)[C@@H](NC(=O)CSc3ccncc3)[C@H]2SC1 | -0.3* | ·
SMILES | Sa growth 42C | Sa helicase inh
Oc1cccc2ccc(Nc3ccccn3)nc12 | 77.4 | 11.0
CC1Cc2ccccc2N1C(=O)Nc1c[nH]c2ccccc12 (stereo not drawn) | 15.5 | 3.0
O=C(CN1CCOCC1)n1c2ccccc2c2ccccc21 | 113.4 | 23.0
CC(NC(=O)Cc1ccccc1)C(c1ccccc1)N1CCOCC1 (stereo not drawn) | 99.8 | 5.0
CC(C)(C)NC(=S)Nc1cccc(C(F)(F)F)c1 | 0.1* | 3.0
COC(=S)Nc1cccc(C(F)(F)F)c1 | 94.5 | ·
CCc1ccccc1NC(=O)C=C(C)C | 102.5 | 14.0
Cc1nn(-c2ccccc2)c(C)c1COC(=O)c1ccc(S(=O)(=O)N(C)C)cc1 | 106.7 | 15.0
Cc1no[n+]([O-])c1COc1cccc(/C=C2\SC(=S)NC2=O)c1 | -0.8* | 14.0
CCn1nc(C(=O)O)c(=O)c2cc3c(cc21)OCO3 | 0.5* | ·
O=S(=O)(N=P(C1CCCCC1)(N1CCOCC1)N1CCOCC1)c1ccccc1 | 106.9 | 5.0
COC(=O)c1cccc(C(=O)OC)c1 | 78.0 | -15.0
CN[C@@H]1[C@@H](O[C@H]2O[C@H](CO)[C@@H](N)[C@H](O)[C@H]2O)O[C@H]2C[C@@H](N)[C@H](O[C@H]3[C@H](O)[C@@H](O)[C@H](N)C[C@@H]3N)O[C@@H]2[C@@H]1O | 99.0 | ·
O=C(O)[C@H]1/C(=C/CO)O[C@@H]2CC(=O)N21 | 14.7* | ·
CCCCCN1C(C(=O)c2ccccc2)=C(NC(C)=O)c2ccccc2S1(=O)=O | 111.6 | ·
CCC[C@@H]1C[C@@H](C(=O)N[C@@H](C2O[C@H](SC)[C@H](O)[C@@H](O)[C@H]2O)[C@H](C)Cl)N(C)C1 (stereo partly drawn) | -1.1* | ·
S=c1nc(-c2cccs2)cn[nH]1 | 38.5* | -2.0
CC(C)c1ccc(NC(=S)Nc2cccc(C(F)(F)F)c2)cc1 | -2.1* | ·
Cn1cnc2cc(NCc3ccccc3Cl)ccc21 | 96.8 | 7.0
COc1nncc(-c2cnnc(SC)n2)n1 | 0.1* | 8.0
O=c1[nH]c(=O)n(C2C[C@H](O)[C@@H](CO)O2)cc1C(F)(F)F (stereo partly drawn) | 96.2 | ·
O=C(/C=C(\O)c1ccc(Br)cc1)C(=O)Nc1ccccc1 | 45.5 | ·
CC(=O)On1cc(F)c(=O)[nH]c1=O | 0.7* | 2.0
Cc1cccc(C(=O)Nc2cc3c(cc2C)n(C)c(=O)n3C)c1 | 79.6 | ·
N#Cc1c(N)[nH]c(=S)c(C(N)=O)c1-c1cccc(Br)c1 | 0.3* | 16.0
SMILES | Sa growth 42C | Sa helicase inh
CC1=C(C(=O)OC2CCCC2C)C(c2ccc(Cl)cc2)NC(=O)N1 (stereo not drawn) | 27.7* | 11.0
CO[C@@H]1[C@@H](OC(N)=O)[C@@H](O)[C@H](Oc2ccc3c(O)c(NC(=O)c4ccc(O)c(CC=C(C)C)c4)c(=O)oc3c2C)OC1(C)C | -0.8* | ·
COc1cc(C)c(S(=O)(=O)n2ccnc2)cc1C(C)C | 2.4* | -6.0
O=C(Cn1c(=O)n(Cc2ccco2)c(=O)c2oc3ccccc3c21)Nc1ccc(F)cc1F | 116.5 | ·
O=C(NC(=O)c1ccccc1O)c1cccs1 | 130.6 | ·
CCC(c1nnc(SCC(=O)NCC(C)C)o1)N(C)C (stereo not drawn) | 98.3 | -6.0
CCCCS(=O)c1sc2nc(C)cc(C)c2c1N (stereo not drawn) | 81.2 | 4.0
Cc1cc(O)ccc1-n1c(=O)c2cc3c(=O)n(-c4ccc(O)cc4C)c(=O)c3cc2c1=O | 92.0 | 6.0
O=C1c2ccccc2OCC1c1ccccc1 (stereo not drawn) | 90.2 | ·
O=C(CSc1nnc(CN2CCCC2)n1-c1ccccc1)c1ccc2c(c1)OCO2 | 68.0 | 26.0
CCN1CCCC1CNCC(=O)Nc1ccc(C)c(Br)c1 (stereo not drawn) | 97.9 | 0.0
COC(=O)c1c2c(n3ccc(C)cc13)C(=O)c1ccccc1C2=O | 7.5* | 21.0
C[C@@H]1CN(c2c(F)c(N)c3c(=O)c(C(=O)O)cn(C4CC4)c3c2F)C[C@H](C)N1 | -0.1* | ·
CC(C)C1O/C(=N\C(=O)Nc2ccc(Cl)c(Cl)c2)NC1=O (stereo not drawn) | 0.5* | -3.0
O=C(O)c1cccc(NCc2ccncc2)c1 | 105.4 | -2.0
Cc1ccc2c(c1)N(CCO)/C(=C/c1sc3ccccc3[n+]1C)S2 | -1.4* | 19.0
O=c1[nH]c(=O)n(C2C[C@@H](O)[C@@H](CO)O2)cc1F (stereo partly drawn) | -0.7* | ·
N/C(Cc1nc2ccccc2[nH]1)=N\O | 81.6 | -21.0
CCNC(=O)NCc1nc(-c2ccccc2)no1 | 92.0 | 10.0
O=C(/C=C/C=C/c1ccccc1)c1ccc(Cl)cc1 | 83.9 | 1.0
